# Measured values: publication PMC4336329 (PLoS ONE, 2015)
# In all, about 310,000 compounds went through this assay and about 14,000 (4.5%) showed an effect of 50% or more. Effects have a minus sign here. For the sample, strong results were picked, then their nearest neighbours and some compounds at random.
# Target: human ether-à-go-go-related gene (hERG) potassium channel (human, UniProt Q12809)
# Assay: primary screen, population patch clamp on CHO cells stably expressing hERG; higher = less effect of the substance
# 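Further: peak tail current of the secondary pulse compared with the same well before compound.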
# Sequence of human ether-à-go-go-related gene (hERG) potassium channel (Q12809 whole entry, looked up): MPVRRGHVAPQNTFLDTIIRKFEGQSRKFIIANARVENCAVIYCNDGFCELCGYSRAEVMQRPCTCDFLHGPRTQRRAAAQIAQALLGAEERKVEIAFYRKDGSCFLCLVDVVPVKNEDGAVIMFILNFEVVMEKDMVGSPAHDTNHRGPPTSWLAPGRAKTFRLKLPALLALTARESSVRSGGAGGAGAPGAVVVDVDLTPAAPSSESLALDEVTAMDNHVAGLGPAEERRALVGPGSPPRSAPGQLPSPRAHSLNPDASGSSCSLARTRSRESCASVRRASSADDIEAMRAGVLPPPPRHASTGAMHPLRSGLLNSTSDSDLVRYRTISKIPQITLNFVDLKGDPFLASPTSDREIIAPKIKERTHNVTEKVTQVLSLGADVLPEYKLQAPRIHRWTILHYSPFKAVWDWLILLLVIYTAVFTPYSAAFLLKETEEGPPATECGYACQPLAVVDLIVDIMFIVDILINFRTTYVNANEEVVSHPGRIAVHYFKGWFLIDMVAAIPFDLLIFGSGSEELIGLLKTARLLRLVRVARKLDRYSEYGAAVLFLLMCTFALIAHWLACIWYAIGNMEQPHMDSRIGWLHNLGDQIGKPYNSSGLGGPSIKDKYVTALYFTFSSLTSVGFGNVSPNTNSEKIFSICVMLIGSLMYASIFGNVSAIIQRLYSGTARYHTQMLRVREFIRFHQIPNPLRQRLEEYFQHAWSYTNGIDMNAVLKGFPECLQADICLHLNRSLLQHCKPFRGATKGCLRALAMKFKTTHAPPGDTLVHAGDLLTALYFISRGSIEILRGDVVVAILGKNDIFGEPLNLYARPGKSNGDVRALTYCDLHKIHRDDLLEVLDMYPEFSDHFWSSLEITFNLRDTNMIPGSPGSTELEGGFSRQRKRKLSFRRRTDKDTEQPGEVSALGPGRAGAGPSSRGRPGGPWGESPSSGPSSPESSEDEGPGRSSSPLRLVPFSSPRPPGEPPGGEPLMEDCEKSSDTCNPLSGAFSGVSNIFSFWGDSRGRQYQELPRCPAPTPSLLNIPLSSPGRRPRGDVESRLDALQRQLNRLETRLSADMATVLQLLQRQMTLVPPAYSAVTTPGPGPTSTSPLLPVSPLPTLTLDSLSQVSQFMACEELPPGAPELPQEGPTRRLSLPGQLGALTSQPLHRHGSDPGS
row,Structure (SMILES),"hERG current change (%, negative = inhibition) at 10uM [%]"
1,N#CC[C@H](Cc1ccccc1)N1CC[C@@H](NC(=O)OCc2ccccc2)CCC1=O,-45.1
2,S=c1[nH]nc(-c2ccncc2)n1/N=C/C(Cl)=C\c1ccccc1,23.3
3,C=CCN(C(=O)C1=NN(C2CCS(=O)(=O)C2)C(=O)CC1)c1nc(-c2ccc([N+](=O)[O-])cc2)cs1 (stereo not drawn),-63.5
4,CC(C)c1cc(C(=O)O)n[nH]1,20.3
5,CCCCc1cn(C[C@H]2CC[C@@H]([C@@H]3CC[C@H](Cn4cc(CCCC)nn4)O3)O2)nn1,-54.9
6,COc1ccc(C2c3ccc4ccccc4c3Oc3ncn(CCCO)c(=N)c32)cc1 (stereo not drawn),-71.6
7,COC(=O)c1ccc(C(=O)N2CCCC(N3CCN(c4ccc(F)cc4)CC3)C2)nc1 (stereo not drawn),-56.1
8,S=C(NCCc1ccccc1)N1CCCCC1,14.4
9,CC(=O)Nc1ccccc1C(=O)OCc1ccccc1F,3.58
10,O=C(CSC1CS(=O)(=O)c2cc([N+](=O)[O-])ccc21)NNC(=O)c1ccc(Cl)cc1 (stereo not drawn),-74
11,O=C(CCCc1ccccc1)Nc1ccnn1C1CCN(Cc2ccccc2F)CC1,-49
12,CCc1ccccc1NC(=O)CN1CCC(NC(=O)COC)CC1.Cl,13.4
13,O=C(c1ccccn1)C1CCCN(Cc2cn[nH]c2-c2cc3ccccc3o2)C1 (stereo not drawn),-70
14,Cc1ccsc1/C=N/NC(=O)c1ccc2nc[nH]c2c1,-2.67
15,COc1cc(C(=O)Nc2ccc(S(=O)(=O)NC(C)C)cc2)cc(OC)c1OC,-2.49
16,Cc1cccc(Nc2nc(N)nc(CCl)n2)c1,-0.698
17,N=c1c(S(=O)(=O)c2ccccc2)cc2c(=O)n3ccccc3nc2n1C1CCCC1,1.62
18,Cc1cccc(NC(=O)CN2CCN(C(=O)c3ccc(OCc4cn5ccccc5n4)cc3)CC2)c1C,-46.5
19,COc1ccc(C(=S)N2CCCC2)cc1C,4.72
20,CC1CCN(S(=O)(=O)N2CCC(C(=O)NCCc3ccccc3)CC2)CC1,2.8
21,COc1ccc(NC(=O)CN2CCN(CC#N)CC2)cc1,-75.6

row,Structure (SMILES),"hERG current change (%, negative = inhibition) at 10uM [%]"
1,CN1CCc2c(sc(NC(=O)CS(=O)(=O)c3ccccc3)c2C(N)=O)C1.Cl,-23.4
2,O=c1[nH]c2cc3c(cc2cc1C(c1nnnn1C1CCCC1)N1CCSCC1)OCCO3 (stereo not drawn),13.6
3,O=C(NCC1CCN(Cc2ccc(F)cc2)CC1)C1CCCN(c2ncnc3c2nc2n3CCCCC2)C1 (stereo not drawn),-39.6
4,CC1(OC(=O)C2CCCC2)C(=O)C=C2C=C(c3ccsc3)N(Cc3ccccc3)C=C2C1=O (stereo not drawn),-52.5
5,CC(=O)OCCN(CCCn1c(-c2ccncc2)nc2ccccc21)c1nc(CN2CCCCC2)cs1,-58.5
6,Cc1ccc(N2C(=O)CC(c3ccsc3)C3=C2CC(C)(C)CC3=O)cc1 (stereo not drawn),3.75
7,CN(C)NC1CC(=O)N(c2ccccc2)C1=O (stereo not drawn),15.9
8,Cc1cc(/C=C2\SC(=S)NC2=O)c(C)n1-c1ccccc1,14.6
9,Fc1c(F)c(C(F)(F)F)c(F)c(F)c1N/N=C\c1cccs1,15.5
10,O=C(COc1ccc(Br)cc1Br)NC(=S)N1CCCc2ccccc21,-2.7
11,CC1CC(OCC(O)CN2CCOCC2)CC(C)(C)C1.Cl (stereo not drawn),1.1
12,CCOCCCNC(=O)Cn1cnc2c(cnn2-c2ccc(C)c(C)c2)c1=O,3.91
13,c1cc(C2CCN(Cc3nc(-c4ccc5c(c4)OCO5)no3)CC2)ccn1,-19.7
14,Cc1sc2ncnc(N[C@@H](CCC(=O)O)C(=O)O)c2c1C,10.1
15,O=C(CCc1c[nH]c2ccccc12)OCc1ccc(Br)cc1,10.2
16,COC(=O)c1c(N(S(C)(=O)=O)S(C)(=O)=O)sc2c1CCN(c1ncc(C(F)(F)F)cc1Cl)C2,13
17,CS(=O)(=O)N(CC(=O)NCc1ccc(Cl)cc1)C1CCCCC1,-26.1
18,Cc1ccc(-n2nc3c(=O)n(CCCC(=O)NCc4ccc(Cl)cc4)nc(C)c3c2C)cc1,4.82
19,C=CCn1c(SCc2ccc(C(=O)NCCO)cc2)nc2sc(C)c(C)c2c1=O,-61.6
20,CCOc1ccc2[nH]c(=O)c(CN(CCOC)C(=O)N3CCOCC3)cc2c1,13.5
21,CCCCCOc1ccc(C)cc1CN(CCCl)CCCl.Cl,13.1

row,Structure (SMILES),"hERG current change (%, negative = inhibition) at 10uM [%]"
1,COc1ccc(C2CC3(CC(C)(C)NC(=S)N3)Oc3cc(O)cc(C)c32)cc1 (stereo not drawn),14.6
2,O=C(O)c1ccc(NS(=O)(=O)c2cc(Cl)sc2Cl)cc1,21.3
3,CCN(CC)CC(O)Cn1c(-c2ccccc2Cl)nc2ccccc21 (stereo not drawn),-25.2
4,O=C(NCc1cccs1)c1noc2c1CCCC2,-2.52
5,O=C(CN1C(=O)c2ccc([N+](=O)[O-])cc2C1=O)Nc1cc(S(=O)(=O)N2CCOCC2)ccc1Cl,-60.8
6,CCOC(=O)C1CCCN(C(=O)c2sc3nc(-c4ccc(OC)cc4)cn3c2C)C1 (stereo not drawn),-55.4
7,O=C(O)Cn1nnc(-c2ccc(OCc3ccccc3)cc2)n1,23.9
8,O=c1c2ccc(Cl)cc2[nH]c(=S)n1CCCN1CCOCC1,-22.6
9,CC1(C)C2CCC1(CS(=O)(=O)N1CCOCC1)C(=O)C2 (stereo not drawn),-1.75
10,COC(=O)Cn1c(=O)cnc2ccccc21,-2.96
11,Cc1nc2c(-c3ccccc3)c(C)nn2c(C)c1CCC(=O)N1CCC2(CC1)OCCO2,-40.5
12,O=C(O)c1ccc(Cl)c2c1C1C=CCC1C(c1ccccn1)N2 (stereo not drawn),7.76
13,Cn1c(CCN2CCCCC2)nc2cc(NC(=O)Nc3ccccc3)ccc21,-28
14,Cc1nc2nc(-c3ccc(Cl)cc3)nn2c(C)c1Cl,8.82
15,CC(NC(=O)/C=C/c1ccco1)c1nc2ccccc2n1Cc1c(Cl)cccc1Cl (stereo not drawn),-11
16,Fc1ccc(N2CCN(c3nc(CN4CCOCC4)nc4scc(-c5ccccc5)c34)CC2)cc1,-5.05
17,CCN(CC)CCNC(=O)c1cn(CC)c2ccc(S(=O)(=O)N(C)C3CCCCC3)cc2c1=O,-67.2
18,c1ccc2c(c1)NC1(CCCC1)n1c-2nc2ccccc21,-9.46
19,CCn1cc(C(=O)N2CCN(c3ccc(F)cc3)CC2)c2cc(OC)c(OC)cc2c1=O,-69.5
20,CCOC(=O)c1sc2ncnc(NCC(c3cccs3)N(C)C)c2c1C (stereo not drawn),5.57
21,CCOC(=O)C1CCN(C2CCN(C(=O)c3oc4c(F)cccc4c3C)CC2)CC1,-71.1

row,Structure (SMILES),"hERG current change (%, negative = inhibition) at 10uM [%]"
1,Cc1cc(Cl)cc(Cl)c1OCCCCN(C)C.O=C(O)C(=O)O,-43.7
2,COc1ccc(N2CCN(C(=O)CSc3ccc([N+](=O)[O-])cc3)CC2)cc1,-68.4
3,FC(F)(F)c1cccc(N2CCN(Cc3cccnc3)CC2)c1,-8.03
4,O=C(CCN1C(=O)/C(=C/c2ccc(F)cc2)SC1=S)NC1C=CS(=O)(=O)C1 (stereo not drawn),-15.2
5,C=CCN1C(=O)c2ccc(C(=O)N(CC)CC(=O)Nc3ccc(OC)cc3)cc2C1=O,-20
6,COc1ccccc1Nc1c2c(nc3ccccc13)CCC2,-45.6
7,COc1ccc(NP(=O)(Oc2ccc(Cl)cc2)Oc2ccc(Cl)cc2)cc1OC,-16.6
8,CC(C(=O)Nc1ccccc1)N(C)Cc1cccs1 (stereo not drawn),8.67
9,c1ccn2cc(-c3ccc4c(c3)OCCO4)nc2c1,1.08
10,Cc1cc(OCC(=O)N2CCC(C(N)=O)CC2)c2c(C)cc(=O)oc2c1,15.6
11,CCOCCCNC(=O)CCNS(=O)(=O)c1ccc(C)cc1,3.47
12,OCCN(CCCn1c(C(F)(F)F)nc2ccccc21)c1nc(CN2CCCCC2)cs1,-19
13,OCC1(Cc2ccc(F)cc2)CCCN(CCc2ccccc2)C1 (stereo not drawn),-45.5
14,CCOC(=O)C1CCN(CC(O)COCc2ccc(Cl)cc2)CC1.Cl (stereo not drawn),-79.2
15,COc1ccc(N2CCN(C(=O)CCc3ccc(S(=O)(=O)NC(C)C)cc3)CC2)cc1,-7.82
16,CC(=O)c1cccc(OCC(O)CN2CCN(S(=O)(=O)c3c(F)cccc3F)CC2)c1.O=C(O)C(=O)O (stereo not drawn),-31
17,Cl.NS(=O)(=O)c1ccc(CCNCc2cccs2)cc1,4.04
18,O=C(/C=C/Nc1ccc(S(=O)(=O)Nc2ncccn2)cc1)c1cccs1,4.26
19,CCn1nc(C(=O)N2CCN(Cc3nc4ccccc4s3)CC2)c2ccccc2c1=O,-68.9
20,CCS(=O)(=O)N1N=C(c2cccc(NS(C)(=O)=O)c2)CC1c1ccccc1 (stereo not drawn),-16.9
21,CN1C(=O)c2ccccc2Sc2ccc(NC(=O)NC3CC3)cc21,-11
